Measurements: the supplement of paper PMC6555819

Key:
Assay in all cases: PBM binding z-score (relative to random genomic background probes); higher = stronger binding; sequences stand for … in GC…GCGATTGACAGCGTAGAATGAAGG
[1] = tested on: PPARg:RXRa DBDmut IVT, anti-RXR (DBD mutation: RXRa K156A/R161A, NR concentration 270 nM, RXRa partner concentration 90 nM)
Method in brief: (§1)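 Binding z-scores were set against random background probes. The data came from custom Agilent 4×180K protein-binding microarrays carrying double-stranded probes with 34-nt variable regions, incubated 1 h with ligand-free nuclear receptor dimers. Partner-specific antibodies detected binding, and scanned fluorescence was regression-normalized.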

[2] = tested on: PPARg:RXRa IVT, anti-PPARg (NR concentration 270 nM, RXRa partner concentration 90 nM)
Method in brief: as §1

[3] = tested on: PPARg DBDmut:RXRa IVT, anti-PPARg (DBD mutation: PPARg1 K132A/R137A, NR concentration 270 nM, RXRa partner concentration 90 nM)
Method in brief: as §1

[4] = tested on: PPARg DBDmut IVT, anti-PPARg (DBD mutation: PPARg1 K132A/R137A, NR concentration 270 nM)
Method in brief: as §1

[5] = tested on: PPARg homodimer (NR concentration 180 nM)
Method in brief: as §1

[6] = tested on: PXR:RXRa (NR concentration 270 nM, RXRa partner concentration 90 nM)
Method in brief: as §1

[7] = tested on: PXR homodimer (NR concentration 270 nM)
Method in brief: as §1

[8] = tested on: RARa:RXR (NR concentration 270 nM, RXRa partner concentration 90 nM)
Method in brief: as §1

[9] = tested on: RARa homodimer (NR concentration 270 nM)
Method in brief: as §1

[10] = tested on: RARb:RXRa (NR concentration 270 nM, RXRa partner concentration 90 nM)
Method in brief: as §1

Sequence	PBM binding z-score [1]	PBM binding z-score [2]	PBM binding z-score [3]	PBM binding z-score [4]	PBM binding z-score [5]	PBM binding z-score [6]	PBM binding z-score [7]	PBM binding z-score [8]	PBM binding z-score [9]	PBM binding z-score [10]
TCTTGTAGATCAATAGAGGTTAAGAGAGTGCGCT	1.67	1.07	0.505	0.44	0.687	3.92	0.241	1.73	0.69	0.738
TAGCCTAGGTCATGTGGGCCAGTATAGTGTCGGC	1.81	3.41	-0.502	-0.513	0.832	1.47	-0.447	2.33	-0.278	3.81
CCGAGTAGGTTATGGGGAATTCAGGCAACGGTGA	3.51	2.6	-0.221	0.307	1.64	0.204	0.469	0.654	0.587	0.784
GCAGACAGGTGAAACGGAGGTAACTCAGGGTGGC	1.09	0.463	-0.413	-1.08	-0.308	0.0496	-0.337	0.668	-0.627	0.729
TCATGTAGATCAAGCAGGTTAAGAAAGCCTGAGT	2.01	0.466	0.49	0.274	0.552	0.746	0.293	0.72	-0.363	-0.0113
ACTAGCAGGCCAAGGGTCACTGAAGATTAGTCCG	1.21	4.08	0.528	0.377	5.87	3.39	-0.283	4.86	0.818	3.76
CGTCCAAGGTCAGAGAGGTCAGTGCATGCCGAGT	3.03	3.39	-0.458	-1.04	4.89	5.91	11.5	5.08	1.45	5.17
ACTCGGCGGACAAAGGTCAGAGCTACGCCAGTGA	0.148	2.33	-0.012	-0.434	1.79	3.41	0.0332	4.18	0.924	4.22
TTTATTAGTTGATTAGGGCAACCGAAACAGCGGA	1.46	2.1	1.84	1.94	1.68	0.473	0.839	0.832	2.38	1.24
ATCTCTAGGTAAAGATAGTTCAGCGAATGCAAAT	2.37	1.47	0.72	1.31	0.488	0.995	0.643	0.739	1.34	0.964
AATACAGGGTCAGCGTAGGCCAGAGTACGCACAG	1.94	3.32	1.54	1.65	1.81	3.51	0.39	3.85	0.496	4.15
ATAGACAGGTGATGAAGGTAACTCAGGCTATCAT	-0.221	0.67	1.3	0.102	0.341	-0.261	0.251	-0.0358	0.641	0.316
ATCTCTAGGTAACAAGTTCAGTTAAAGAGAGGAC	2.97	2.91	1.33	1.39	1.31	1.79	1.75	0.869	1.39	1.71
ATCTCTAGGTATGACTCAGTTCAGTGAAGAACGC	0.262	0.638	0.456	1.61	0.371	0.877	1.49	0.389	0.624	0.243
AGAATGAGGTTATTGAGATCAGGGAATTGCGGTC	3.5	2.93	0.606	0.563	0.709	1.57	0.864	1.84	0.342	1.63
ACAGACAGGTGAGTGAAGGTTACTCAGCTGGACG	0.352	1.16	0.332	0.037	0.138	0.646	-0.03	0.952	0.201	1.15
TCTTGTAGATCAATAGAGGTTAAGACAGTGCGCT	1.86	0.857	0.686	0.616	0.896	2.24	0.168	1.71	0.602	0.993
CAGCCTAGGGCAGGGCCAGTATAGGAGGAACGTT	-0.842	-0.372	-2.01	-1.9	-1.39	-1.13	-0.815	-0.853	-0.656	0.716
TCCCGGAGGACACGAAGGTCAGAGCTTTCCAGAG	0.961	0.734	-0.541	-1.41	1.3	1.73	0.166	1.95	-0.433	3.44
AGAACGAGGGCACGCTGAATTGATAGCAGAGTAG	4.42	4.08	0.656	0.0574	-0.00941	0.266	-0.373	0.746	-0.442	2.5
TCGAGTAGGTTACCAACGGGGCATTCAGCTTTCT	3.15	2.64	-0.246	0.0471	-0.456	-0.0163	-0.774	0.402	-1.51	0.936
CAAACTAGGTCAAAGGTCACAGTCGAGCCAACCA	8.58	9.39	3.19	2.73	4.25	6.88	1.29	8.53	1.9	5.89
CCTAGTTGGTAAAGGTCACACACGCTATAGGTAC	1.96	4.31	1.8	2.57	5.56	5.79	2.18	6.31	3.99	5.22
AGAATGAGCTTAAGATCAGGGAAACAGAATACAT	-0.826	-0.493	0.133	0.568	-0.142	-0.393	-0.0876	0.0208	-0.0937	-0.502

Sequence	PBM binding z-score [1]	PBM binding z-score [2]	PBM binding z-score [3]	PBM binding z-score [4]	PBM binding z-score [5]	PBM binding z-score [6]	PBM binding z-score [7]	PBM binding z-score [8]	PBM binding z-score [9]	PBM binding z-score [10]
TCATATAGGTAAACAGGTGAAAGTTCGTAAGTTA	4.94	5.28	1.8	1.15	1.88	2.07	2.12	2.61	2.02	1.25
AGAACGAGGGCACGCTGAGGTGATAGCAGAGTAG	4.07	4.06	1.26	0.179	0.573	0.989	-0.0676	1.66	-0.189	2.66
CCTTACGGGTCACTCCAAGTTATAGCATCGGAGT	3.33	3.23	0.816	0.0314	3.25	2.57	0.296	3.32	1.47	3.56
TTATATAGGTAATACAGGTGAAAGTCGGCATCTA	6.01	5.97	1.64	2.72	1.34	0.367	0.343	0.639	1.4	0.616
TCTTGTAGATCAACAGGAGTTTAAGAAAGATCGA	1.57	0.487	0.0985	0.197	-0.389	0.514	-0.0735	0.201	-0.584	0.0376
CCTTACGGGTCACTGACAGGTGATAGCATTTGGA	3.73	3.99	0.64	-0.737	2.47	4.3	0.473	5.06	0.945	4.15
ATATGTAGGTTAGCTGGGGTCACTCAGACTAGGC	6.74	6.02	1.28	0.639	2.37	5.85	2.05	5.16	0.798	3.22
TCTATGAGTTGAAGGGCAACCGACGAGTCCGTTT	1.46	0.477	-0.166	0.0578	-0.142	0.853	0.0161	0.674	-0.22	1.37
CGTCCAAAGTCAATGCTAGGTCAGTGAAAGCATT	0.0357	0.544	-0.669	-0.616	1.04	0.434	-0.027	1.07	0.396	1.68
CCTTACGGGTCACGAGGGTATAGCACGACGAGCG	3.29	5.07	0.569	0.0491	2.12	4.23	-0.0662	4.88	0.889	4.44
TGAATGAGGTTAAGGATCAGGGAACGTGGCGTCG	1.6	2.61	0.781	-0.105	0.99	1.08	-0.0179	2.08	0.367	2.03
GCTAGCAGGCCATTTGCGTCACTCAATGACGGGC	1.06	-0.0589	-0.895	-0.638	-1.08	-0.562	-0.856	-0.774	-1.25	-0.167
CGAACGAGGGCATGAGTTGATTGCAAATGCCGAT	2.89	1.87	-0.365	-0.273	0.304	0.676	0.4	0.51	-0.117	1.96
TAGCCTAGGTCTGATCGGGCCAGTATACGCTATA	-0.797	-0.522	-0.763	-0.994	-0.906	-0.673	-1.05	-0.33	-1.47	-0.362
TCGAGTAGGTTAGTCGGGGCATTCCGCCAACATA	2.34	2	-0.206	-0.88	-0.0815	0.0285	-0.57	0.175	-0.691	0.585
CAAACTAGGTCACAGAGGTCAAAGTGCGTGCGTA	8.28	9.04	1.58	0.779	3.18	6.72	9.97	7.47	2.13	5.4
CTAGAAAGGTCGGTTGAGGTGAGTATACGGATAA	0.237	1.18	0.0511	0.00122	1.34	3.37	0.245	2.6	0.889	3.03
ATCCAAAGGTCGTGAGGTGAGTATACAGAAAGGC	0.752	2.92	1.39	0.827	1.97	3.64	0.629	4.91	1.46	4.4
CCTGCTAGGTCAATGGTCAGCTTAAGCAGCTCGC	4.75	4.06	-0.513	-0.387	1.92	1.05	-0.588	1.88	-0.443	3.84
ACTAGTTGGTCAGCTGAGGTTACACACAATTCGG	1.4	1.58	0.987	0.803	1.09	2.46	0.19	1.64	-0.138	1.73
CCTCGTTGGTCAAGGTCACACACGCTATAGGTAC	1.3	2.58	1.08	-0.102	3.26	4.25	1.82	4.63	2.69	4.18
TCTGCTAAGTCAACGATGGTCAGCTAATCTGCTA	0.507	-0.186	-0.69	-0.943	-1.18	-0.538	-1.18	-0.422	-1.62	0.171
TGAATGAGGTTACAAGATCAGGGAACGTTGCAAA	1.92	3.07	0.903	1	0.112	0.754	-0.231	1.68	0.0919	1.73
AGAACCAGGGCACGCTGAGTTGATAGCAGAGTAG	4.22	3.95	0.0191	-0.605	-0.0465	0.357	-0.341	0.14	-0.234	1.34
